The nature of assay [1]: qHTS assay to identify small molecule inhibitors of chordoma cells - UCH-2 (AID 1259356). On the technique in general: qHTS replaces the single test concentration by a dilution series.
Assay [2] can be described thus: P-glycoprotein substrates identified in KB-8-5-11 adenocarcinoma cell line, qHTS therapeutic library screen (AID 1346987). Further: nearly all actives have a fitted effect of over 65% in size. The method in brief: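 Steps: plate 500 KB-8-5-11 cells/well in DMEM + 10% FCS (colchicine removed); pin compounds in dose-response; incubate 72 h, 37 degree C, 5% CO2; add CellTiter-Glo, 5 min; read luminescence.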

Each structure is given as a SMILES string. Inconclusive results are not listed. Calls of active or inactive are those of the source. The call rests on the fitted dose curve; in most records, active means well fitted curve in the direction sought with a large enough effect; inconclusive means small, poorly fitted or top-dose-only effect, or another doubt; inactive means no such curve, though single readings can be large; an effect the other way counts as inactive or inconclusive.
Potency means the concentration at half of the fitted maximal effect.

As to `O=P(O)(O)C(Cl)(Cl)P(=O)(O)O`, the Potency result in assay [1] and in assay [2] was “inactive” each time.
`CCON=O`: the Potency entry in assay [1] and in assay [2] was “inactive” in each case.
Regarding `CC[N+](C)(CC)CCOC(=O)C(O)(c1ccccc1)c1ccccc1`, the Potency result in assay [1] and in assay [2] was “inactive” throughout.
For `CCOc1ccc2c3c1O[C@H]1[C@@H](O)C=C[C@H]4[C@@H](C2)N(C)CC[C@@]341`, the Potency entry in assay [1] and in assay [2] was “inactive” throughout.
Regarding `NCC[C@H](O)C(=O)N[C@@H]1C[C@H](N)[C@@H](O[C@H]2O[C@H](CN)[C@@H](O)[C@H](O)[C@H]2N)[C@H](O[C@@H]2O[C@H](CO)[C@@H](O)[C@H]2O)[C@H]1O`, the Potency entry in assay [1] and in assay [2] was “inactive” in each case.
Take `CN1c2ccccc2C(NCCCCCCC(=O)O)c2ccc(Cl)cc2S1(=O)=O` (stereo not given): the Potency result in assay [1] and in assay [2] was “inactive” in each case.
Turning to `COc1cc2c(cc1OC)[C@@]13CCN4CC5=CCO[C@H]6CC(=O)N2[C@H]1[C@H]6[C@H]5C[C@H]43`, the Potency result in assay [1] and in assay [2] was “inactive” each time.
As to `C[C@H]1CC[C@]2(NC1)O[C@H]1C[C@H]3[C@@H]4CC[C@H]5C[C@@H](O)CC[C@]5(C)[C@H]4CC[C@]3(C)[C@H]1[C@@H]2C`, the Potency result in assay [1] and in assay [2] was “inactive” throughout.
Consider `COC([CH2][Hg])CNC(=O)c1ccccc1OCC(=O)O` (stereo not given), for which the Potency result in assay [1] and in assay [2] was “inactive” throughout.
Regarding `O=c1ccc2cc(O[C@@H]3O[C@H](CO)[C@@H](O)[C@H](O)[C@H]3O)c(O)cc2o1`, the Potency entry in assay [1] and in assay [2] was “inactive” throughout.
As for `CC(C)CCON=O`, the Potency entry in assay [1] and in assay [2] was “inactive” in each case.
`CC(C)CCC(=O)O[C@H]1CC[C@H]2[C@@H]3CCC4=CC(=O)CC[C@]4(C)[C@H]3CC[C@]12C`: the Potency result in assay [1] is “inactive”. In assay [2], the Potency is 7.31 µM (active).
As to `CCC1(c2ccccc2)C(=O)NC(=O)N(C(=O)c2ccccc2)C1=O` (stereo not given), the Potency entry in assay [1] and in assay [2] was “inactive” each time.
In the case of `Clc1ccc(Cl)cc1`, the Potency entry in assay [1] and in assay [2] was “inactive” throughout.
As for `CCC(N)Cc1c[nH]c2ccccc12` (stereo not given), the Potency entry in assay [1] and in assay [2] was “inactive” in each case.
`O=c1[nH]cc(N(CCCl)CCCl)c(=O)[nH]1`: the Potency entry in assay [1] and in assay [2] was “inactive” each time.
Turning to `CC(=O)O[C@H]1C[C@H](O[C@H]2[C@@H](O)C[C@H](O[C@H]3[C@@H](O)C[C@H](OC4CC[C@@]5(C)[C@H](CC[C@@H]6[C@@H]5CC[C@]5(C)[C@@H](C7=CC(=O)OC7)CC[C@]65O)C4)O[C@@H]3C)O[C@@H]2C)O[C@H](C)[C@H]1O[C@@H]1O[C@H](CO)[C@@H](O)[C@H](O)[C@H]1O` (stereo not given in full), the Potency in assay [1] and in assay [2] was 0.259 µM (active) throughout.
In the case of `C[C@]12CC[C@H]3[C@@H](CCC4=C(Cl)C(=O)CC[C@@]43C)[C@@H]1CC[C@@H]2O`, the Potency entry in assay [1] is “inactive”. Further, in assay [2], the Potency is 13 µM (active).
In the case of `[O]=[Cd]`, the Potency result in assay [1] and in assay [2] was “inactive” each time.
As for `C[C@]12C=CC(=O)C=C1CC[C@@H]1[C@@H]2CC[C@]2(C)OC(=O)CC[C@@H]12`, the Potency entry in assay [1] and in assay [2] was “inactive” each time.
`CCOC(=O)/C=C(C)/C=C/C[C@@H](C)CCCC(C)C`: the Potency entry in assay [1] and in assay [2] was “inactive” each time.
`CCCCCCCCOC(=O)c1ccccc1C(=O)OCCCCCCCC`: the Potency entry in assay [1] and in assay [2] was “inactive” throughout.
On to `S=C(S)N1CCNCC1`, for which the Potency result in assay [1] and in assay [2] was “inactive” each time.
Turning to `c1csc(C2(N3CCCCC3)CCCCC2)c1`, the Potency entry in assay [1] and in assay [2] was “inactive” each time.
Turning to `CCCCCCCCCC(=O)O[C@H]1CC[C@H]2[C@@H]3CCC4=CC(=O)CC[C@]4(C)[C@H]3CC[C@]12C`, the Potency entry in assay [1] is “inactive”. Besides, in assay [2], the Potency is 16.4 µM (active).
Regarding `CCC1(C)CC(=O)NC(=O)C1`, the Potency result in assay [1] and in assay [2] was “inactive” each time.
Regarding `O=C1OC2(c3cc(Br)c(O)cc3Oc3c2cc(Br)c(O)[c]3[Hg])c2ccccc21` (stereo not given), the Potency result in assay [1] and in assay [2] was “inactive” throughout.
Consider `OC(c1ccccc1)(c1ccccc1)C1CN2CCC1CC2` (stereo not given), for which the Potency result in assay [1] and in assay [2] was “inactive” throughout.
As for `CCC/C=C/C=C/C(=O)O[C@H]1/C(=C/C(=O)OC)C[C@H]2C[C@H]([C@@H](C)O)OC(=O)C[C@H](O)C[C@@H]3C[C@H](OC(C)=O)C(C)(C)[C@](O)(C[C@@H]4C/C(=C/C(=O)OC)C[C@H](/C=C/C(C)(C)[C@]1(O)O2)O4)O3`, the Potency result in assay [1] and in assay [2] was “inactive” in each case.
For the compound `CNc1ccc(C(=O)CC(O)CCC(C)C2OC(=O)CC(O)CC(=O)CC(O)CC(O)CC(O)CC(O)CC3(O)CC(O)C(C(=O)OC)C(CC(O[C@@H]4O[C@H](C)[C@@H](O)[C@H](N)[C@@H]4O)/C=C/C=C/C=C/C=C/C=C/C=C/C=C/C2C)O3)cc1` (stereo not given in full), the Potency result in assay [1] and in assay [2] was “inactive” throughout.
For `COc1ccc(OC)c([C@@H](O)[C@H](C)N)c1`, the Potency entry in assay [1] and in assay [2] was “inactive” each time.
In the case of `CN(C)[C@@H]1C(=O)C(C(N)=O)=C(O)[C@@]2(O)C(=O)C3=C(O)c4c(O)ccc(Cl)c4[C@@](C)(O)[C@H]3C[C@@H]12`, the Potency result in assay [1] and in assay [2] was “inactive” each time.
With `Clc1ccccc1Cl`, the Potency result in assay [1] and in assay [2] was “inactive” each time.
Regarding `O=C(O)C(Cl)(Cl)Cl`, the Potency entry in assay [1] and in assay [2] was “inactive” in each case.
`CNC1(c2ccccc2Cl)CCCCC1=O` (stereo not given): the Potency result in assay [1] and in assay [2] was “inactive” throughout.

(Values after PubChem BioAssay (NCATS).)
